Screening results: PubChem BioAssay, National Center for Advancing Translational Sciences (NCATS)
This is a sample that favours compounds with a hit; in the whole collection about 5.7% have one here.
BAZ2B block: BAZ2B (human) inhibition; actives 4.4% (n = 360,000); AID 504333; Potency, µM (doses to about 114 µM), for the others: at the top dose activity change, negative = inhibition, usual class: inhibitors; Q9UIF8; AlphaScreen BAZ2B-H3K14Ac peptide displacement; also: potency is read from the fitted curve at half-maximal effect; % is scaled to controls: 0 for no effect and ±100 for the full control effect; nearly all actives have a fitted effect of over 60% in size
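Compounds, titrated to a top concentration of 110 uM, were incubated 30 min at room temperature with preformed BAZ2B/acetyl-K14 H3 peptide complex (50 nM each). Proximity signal was measured by AlphaScreen after 20 min with beads.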
JMJD2A Tudor: JMJD2A Tudor domain (human) inhibition; AID 504339; AlphaScreen JMJD2A-Tudor / H3K4me3 peptide binding; Potency, µM (titrated, usually from 114 µM), without a hit: at the top dose activity change, negative = inhibition, usual class: inhibitors; actives 4.4% (n = 390,000); O75164; also: potency is read from the fitted curve at half-maximal effect; % is scaled to controls: 0 for no effect and ±100 for the full control effect; nearly all actives have a fitted effect of over 50% in size
HP1b binding inh: inhibitors of HP1-beta chromodomain binding to methylated histone tails; AlphaScreen HP1-beta / biotin-H3K9me3 peptide binding; actives 0.56% (n = 390,000); AID 540317; Potency, µM (doses to about 114 µM), inactives show at the highest dose activity change, negative = inhibition, hits mostly inhibitors; P83916; also: potency is read from the fitted curve at half-maximal effect; nearly all actives have a fitted effect of over 70% in size
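Compound inhibition of the preformed complex between 50 nM HP1-beta and 50 nM biotinylated H3K9me3 peptide was read by AlphaScreen. Buffer was PBS pH 7.4 with 0.01% Tween-20. Incubations ran 30 min at room temperature, with 10 ug/mL donor/acceptor beads.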
L3MBTL1 inh: L3MBTL1 (human) inhibition | Q9Y468 | AlphaScreen L3MBTL1–H3K9me1 peptide binding | Potency, µM (titrated, usually from 57.1 µM), inactives show at the top dose activity, negative = inhibition, hits mostly inhibitors | actives 0.66% (n = 230,000) | AID 485360; also: potency is read from the fitted curve at half-maximal effect; % is scaled to controls: 0 for no effect and ±100 for the full control effect; nearly all actives have a fitted effect of over 60% in size
Target sequence (Q9Y468 whole entry, looked up): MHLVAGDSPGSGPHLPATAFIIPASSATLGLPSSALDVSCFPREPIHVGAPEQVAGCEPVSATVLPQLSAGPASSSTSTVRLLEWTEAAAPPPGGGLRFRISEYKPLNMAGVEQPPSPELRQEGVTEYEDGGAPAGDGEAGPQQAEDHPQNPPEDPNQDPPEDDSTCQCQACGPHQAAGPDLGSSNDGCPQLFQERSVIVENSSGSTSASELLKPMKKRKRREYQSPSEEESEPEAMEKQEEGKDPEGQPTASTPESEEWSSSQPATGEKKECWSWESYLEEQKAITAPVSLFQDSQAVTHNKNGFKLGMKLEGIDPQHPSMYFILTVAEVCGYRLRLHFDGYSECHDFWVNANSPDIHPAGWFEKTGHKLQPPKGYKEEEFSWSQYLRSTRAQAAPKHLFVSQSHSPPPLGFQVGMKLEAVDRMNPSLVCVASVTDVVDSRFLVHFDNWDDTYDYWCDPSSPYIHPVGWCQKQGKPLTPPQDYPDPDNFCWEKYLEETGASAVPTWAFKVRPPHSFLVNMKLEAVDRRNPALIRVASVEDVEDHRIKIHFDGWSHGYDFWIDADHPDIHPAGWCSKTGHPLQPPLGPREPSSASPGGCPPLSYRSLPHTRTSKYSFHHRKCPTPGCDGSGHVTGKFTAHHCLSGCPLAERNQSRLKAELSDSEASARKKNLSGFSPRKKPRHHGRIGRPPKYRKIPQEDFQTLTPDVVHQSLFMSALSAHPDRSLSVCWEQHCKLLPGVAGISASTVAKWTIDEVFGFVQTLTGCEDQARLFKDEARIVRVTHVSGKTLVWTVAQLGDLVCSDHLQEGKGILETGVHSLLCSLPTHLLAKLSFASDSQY
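First, the protein-peptide complex forms for 30 min at room temperature (L3MBTL1 50 nM, biotinylated H3K9me1 peptide 75 nM). Next, compounds are pin-transferred and incubated 30 min. Finally, AlphaScreen beads are added and read after 30 min.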
PI5P4K alpha inh: PI5P4K alpha (human) kinase inhibition | P48426 | PI5P4Kalpha enzyme, ADP-Glo luminescence, 60 min; stronger effect = lower value | max response, % | actives 1.2% (n = 330,000); active = max response of -50% or lower; inconclusive = between -30% and -50%; inactive = -30% or higher; also: value at the top dose of about 77 µM; % is scaled to controls: 0 for no effect and ±100 for the full control effect
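Quantitative HTS of the MLSMR library against PI5P4Kalpha with substrate. ATP added last at 5 microM final; room temperature, 60 minutes. Remaining ATP depleted, ADP converted and read as luminescence.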
KDM4E inh: inhibitors of human JMJD2E histone demethylase. B2RXH2. Potency, µM (series often up to 57.1 µM), for the others: at the top dose activity change, negative = inhibition, hits mostly inhibitors. AID 2147. JMJD2E catalytic domain, FDH-coupled NADH fluorescence (FDH is formaldehyde dehydrogenase). actives 1.6% (n = 230,000); active = well fitted inhibition curve with a large enough effect, not every such curve was filed as active; inconclusive = small, poorly fitted or top-dose-only effect, or another doubt; inactive = no such curve, though single readings can be large or run the other way;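 also: potency is read from the fitted curve at half-maximal effect; 0% = wells with enzyme and -100% = buffer wells without enzyme; nearly all actives have a fitted effect of over 50% in size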
An asterisk follows results filed as active; ? = inconclusive; / = no result given; [ ] = remark or other dose. Unless noted, calls follow the shape of the dose curve; as a rule, active = well fitted inhibition curve with a large enough effect; inconclusive = small, poorly fitted or top-dose-only effect; inactive = no such curve, though single readings can be large or run the other way.

SMILES | BAZ2B block | JMJD2A Tudor | HP1b binding inh | L3MBTL1 inh | PI5P4K alpha inh | KDM4E inh
COc1ccccc1N1CCN(Cc2ccc(SC)cc2)CC1 | 50µM* | 28µM* | ? | -10% | -4 | /
CCOC(=O)c1c(/N=C/C2C(=O)NC(=S)NC2=O)sc(C)c1C | -10% | / | / | -9% | / | -4%
CC(C)c1ccc2c(c1O)CCC1C3=C(CC[C@]21C)C(=O)OC3 (stereo partly specified) | / | / | / | / | / | 0%
CCc1ccc(CN2CCN(Cc3ccc(SC)cc3)CC2)cc1 | 40µM* | ? | ? | / | -4 | ?
O=C(O)c1cccc2c1NC(c1cccc([N+](=O)[O-])c1)C1CC(Sc3ccccc3[N+](=O)[O-])C(Cl)C21 (stereo unspecified) | 22µM* | 22µM* | ? | 20µM* | -23 | ?
COc1ccc(CN2C(=O)NC(=O)/C(=C/c3ccoc3)C2=O)cc1 | 50µM* | 56µM* | 22µM* | ? | -71* | -20%
O=C(O)c1ccc2c(c1)C1C(Cl)C(Sc3ccccc3[N+](=O)[O-])CC1C(c1cccc([N+](=O)[O-])c1)N2 (stereo unspecified) | 18µM* | -22%[11.4 µM] | 40µM* | 22µM* | ? | -19%
Cc1ccc(CN2CCN(Cc3ccccc3F)CC2)cc1 | 22µM* | 20µM* | ? | 0% | 9 | 13µM*
N#Cc1c(/N=C/C2C(=O)NC(=S)NC2=O)sc2c1CCCC2 | ? | -34% | 6% | -7% | -55* | ?
CC1(C)C2C[C@@H](O)[C@]3(C)C(CC[C@@]4(C)[C@H](c5ccoc5)C[C@H]5O[C@]543)[C@@]2(C)[C@@H](O)C[C@H]1O (stereo partly specified) | / | / | / | / | / | 4%
CCCC(C)C1(CC)C(=O)N=C(S)NC1=O (stereo unspecified) | / | / | / | / | / | -2%
Cc1ccc(S(=O)(=O)n2[nH]c(=O)cc2NC(=O)c2cccs2)cc1 | -4% | / | / | 35% | / | -8%
COc1ccc(CN2C(=O)NC(=O)/C(=C/c3cc(OC)c(OC)c(OC)c3)C2=O)cc1 | -13% | -11% | 4% | / | -51* | -7%
COc1cc2c(cc1OC)[C@@H]1C(=O)c3ccc(OC)c(CC=C(C)C)c3OC1CO2 (stereo partly specified) | / | / | / | / | / | 18µM*
O=C(Cc1ccccc1)Oc1coc(CSc2ncccn2)cc1=O | / | 14µM* | 18% | / | -6 | -13%
CCOC(=O)c1cc(C)sc1/N=C/C1C(=O)NC(=S)NC1=O | -33% | ? | -16% | -17% | ? | ?
CCCCC/C=C\C/C=C\CCCCCCCCCC(=O)NCCc1ccc(O)c(O)c1 | / | / | / | / | / | -3%
COc1ccc(CN2C(=O)NC(=O)/C(=C/c3ccc(OC)c(OC)c3OC)C2=O)cc1 | -16% | 9% | 16% | 39% | -17 | ?
CCOc1ccccc1CN1C2CCC1CC(c1ccc(C)cc1)C2 (stereo unspecified) | -6% | -3% | 70% | 1% | 0 | /
CCOc1ccccc1N1CCN(Cc2cccc(OC)c2OC)CC1 | ? | 1.8µM* | ? | -8% | 0 | ?
Cc1[nH]n(-c2ccccc2)c(=O)c1C(C[N+](=O)[O-])c1ccccc1Cl (stereo unspecified) | ? | -17%[11.4 µM] | 5% | / | 3 | -28%
COc1ccccc1N1CCN(Cc2ccc(Cl)cc2Cl)CC1 | ? | 22µM* | ? | / | / | ?
O=c1c(O)c(-c2ccc(O)c(O)c2)oc2cc(O)cc(O)c12 | ? | ? | -8% | / | -84* | 14µM*
O=c1[nH]sc2cc(F)ccc12 | 45µM* | 22µM* | ? | / | -82* | -18%
O=c1c2ccccc2cnn1Cc1n[nH]c(=S)n1C1CC2CCC1C2 (stereo unspecified) | -9% | 3.2µM* | 19% | 1% | -8 | -1%
SMILES | BAZ2B block | JMJD2A Tudor | HP1b binding inh | L3MBTL1 inh | PI5P4K alpha inh | KDM4E inh
Cc1[nH]n(-c2ccccc2)c(=O)c1C(c1ccc([N+](=O)[O-])cc1)c1c(C)[nH]n(-c2ccccc2)c1=O | 40µM* | 18µM* | 35µM* | ? | -14 | -7%
COc1ccc(CN2CCN(c3ccccc3)CC2)c(C)c1C | 50µM* | 4µM* | ? | / | 2 | -24%
COc1ccc(/C=C2\C(=O)NC(=O)N(CCC3=CCCCC3)C2=O)c(OC)c1 | 13% | -42% | 18% | 4% | ? | -3%
COc1cccc(CN2CCN(c3ccc(F)cc3)CC2)c1OC | / | / | / | / | 1 | /
CCOc1ccccc1CN1CCN(S(=O)(=O)CC)CC1 | 50µM* | 5.6µM* | ? | -2% | / | ?
CCN1CCN(c2ccc(N)cc2C)CC1 | ? | ? | -14% | -29% | -8 | -29%
O=P1(Oc2ccccc2)CC=CC(COC(c2ccccc2)(c2ccccc2)c2ccccc2)O1 (stereo unspecified) | / | -30% | 20% | / | / | /
CCCNc1nc(-c2cc(C(=O)Nc3ccccc3)on2)cc(C(C)C)n1 | / | -9% | 52% | / | -2 | /
O=C(c1ccccc1)c1ccccc1N=Cc1c(O)[nH]c(=O)[nH]c1=O | ? | -27% | 45% | / | 0 | -5%
Cc1cc(O)c(CN2CCN(c3ccccc3)CC2)cc1C | -1% | -17% | 34% | / | 2 | 6%
FC(F)(F)c1ccccc1CN1CCN(Cc2ccccc2)CC1 | 50µM* | 4µM* | ? | / | / | ?
Cc1cc(C)c(N)cc1C | -8% | -23% | 52% | -8% | 8 | /
CCN(CC)P(=O)(Nc1ccc(Br)cc1)c1c(C)nn(CCC#N)c1NC(=O)c1ccc(Cl)cc1 (stereo unspecified) | 20% | -8% | 15% | / | -8 | /
CCN1CCN(C(=O)Cc2c(C)n(C(=O)c3ccc(Cl)cc3)c3ccc(OC)cc23)CC1 | 71µM* | -35% | 28% | -10% | -3 | 9%
Oc1ccc(Cl)cc1CN1CCN(Cc2ccccc2)CC1 | ? | -24%[57.1 µM] | 72% | / | 3 | 4%
CCOC(=O)c1c(/N=C/C2C(=O)NC(=S)NC2=O)sc2c1CCC2 | -19% | 50µM* | 40% | -17% | -78* | ?
CSc1ccc(CN2CCN(c3ccccc3C)CC2)cc1 | ? | 4.5µM* | -12% | -4% | -2 | /
C=CCc1cccc(C=Nc2c[nH]c(=O)[nH]c2=O)c1O | ? | 40µM* | 0% | -7% | -8 | /
O=[N+]([O-])c1cccc(C2N3CCCN23)c1 (stereo unspecified) | -20% | 0% | 63% | 9%[11.4 µM] | 1 | -6%
COc1ccccc1CN1CCN(Cc2ccc(Cl)cc2)CC1 | 18µM* | 40µM* | ? | -8% | 2 | 20µM*
CCN1CCN(C(=O)COc2ccc(S(=O)(=O)Nc3ccc(Cl)cc3)cc2)CC1 | -18% | -14% | 26% | / | 1 | /
